Measured values reported in PubChem BioAssay (NCI).
Compounds without any hit were thinned out: in the full panel of roughly 83,000, 20% have a hit.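 Growth was measured after 48 h exposure to one concentration of compound in 96-well plates. Values under 10 count as active.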 Unmarked numbers belong to inactive results. Activity calls are given as the source filed them.

Tested on: HL-60(TB) leukemia
Test: NCI-60 one-dose screen, 48 h (100 = growth as untreated, 0 = no growth, -100 = all killed)
Conditions: 10 µM unless noted

Compound	growth
N#CC1=C(N)Oc2nc[nH]c(=O)c2C1c1cccs1 (centres undefined)	98.8%
Oc1ccccc1N=Cc1c(O)ccc2ccccc12	8.97% (active)
O=[N+]([O-])c1ccc(N=Nc2ccccc2)cc1	67.1%
C/C(=N\NC(=S)N1CC2CCC(CC2)C1)c1ccccn1	-22.4% (active)
CCc1ccc(OCc2ccccc2C(=O)Nc2ccc3nc(C)cc(N)c3c2)cc1	-75.9% (active)
COC(=O)Nc1nc2ccc(C(=O)c3ccc(N(C)C4COC4)cc3)cc2[nH]1	-28.8% (active)
ClC1=NC(Cl)C(Cl)=N/C1=N\c1ncn[nH]1 (centres undefined)	-64.6% (active)
NC1=C(Cl)C(=O)c2ccc(S(N)(=O)=O)cc2C1=O	3.12% (active)
CN(CSc1ccc(Cl)cc1)c1ccc(CSc2ccc(Cl)cc2)cc1	-16.2% (active)
Nc1nc2c(c3cnccc13)C(c1cccc(Cl)c1)Cc1cnccc1-2 (centres undefined)	4.89% (active)
Nc1ncccc1O	51.6%
COc1c(C)c2c(c(O)c1C/C=C(\C)CCC(=O)O)C(=O)OC2	45.6%
COc1ccc(CCN(CC(=O)N(CC(N)=O)C2CCC[C@@H]2OCc2ccccc2)C(=O)CN(C(=O)CN(CCc2ccc(Cl)cc2)C(=O)CN(C(=O)CN(C)Cc2ccccc2F)[C@H](C)C2CCCCC2)[C@H](C)C2CCCCC2)cc1OC (some centres undefined)	-24.4% (active)
COc1ccc(C2CC(c3cc(OC)c(OC)c(OC)c3)=NN2)cc1 (centres undefined)	60.1%
CCn1c(Sc2nnc(NC(=O)CSC(=S)N3CCCCC3)s2)nc2c1c(=O)n(C)c(=O)n2C	95%
CCCCCCCC/C=C/CCCCCCCC1=NC(C)(C)CN1CCO	-61.5% (active)
S=C(Nc1ccccc1)N1CCCCC1	93.5%
CCOC(=O)n1cc(C2=C(c3cn(C)c4ccccc34)COC2=O)c2ccccc21	-23.6% (active)
CN(C)c1ccc2c(c1)/C(=N/O)c1ccccc1-2	87.3%
O=c1c2cccc3c(NC4CCCCC4)ccc(c32)c2nc3ccccc3n12	62.6%
CCOC(=O)c1cnn(CC(O)CC)c1NC(=O)NCc1ccccc1C(F)(F)F (centres undefined)	76.4%

Compound	growth
N#Cc1c(-c2ccccc2)cc(-c2ccccc2)n(CC(=O)O)c1=O	23.6%
COc1ccc(Nc2nc(NCc3ccccc3)c3ccccc3n2)cc1	89.5%
CCN(CCCNc1cc2c(c(N)c1S(=O)(=O)O)C(=O)c1ccccc1C2=O)c1ccccc1	84.9%
c1ccc(-c2nnc(-c3c[nH]c4ncccc34)s2)cc1	98.4%
CC1(O)CCCCC1O (centres undefined)	107%
CN1CCN(CC(=O)N2c3cccc4cccc(c34)N(C(=O)CN3CCN(C)CC3)C2c2cn(-c3ccccc3)nc2-c2cccc([N+](=O)[O-])c2)CC1	-60% (active)
CCCCCCCCCCCCCCCCC(=O)O.CCCCCCCCCCCCCCCCCC(=O)O.CCCCCCCCCCCCCCCCCC(=O)O.CCCCCCCCCCCCCCCCCC(=O)O.CCCCCCCCCCCCCCCCCC(=O)O.CO[CH-]OC12COC1CC(O)C1(C)C(O)C(OC(C)O)C3=C(C)C(OC(=O)C(O)C([NH-])c4ccccc4)CC(O)(C(OC(=O)c4ccccc4)C21)C3(C)C.[Cu+].[Zn].[Zn].[Zn].[Zn].[Zn] (centres undefined)	-3.29% (active)
Fc1ccc(/C=C/c2cc(/C=C/c3ccc(F)cc3)n(-c3cc(F)cc(F)c3)n2)cc1	78.9%
C=C1C(=O)O[C@H]2[C@H]1CC/C(Cn1cc(-c3ccc(N)cc3)nn1)=C\CC[C@@]1(C)O[C@@H]21	-27.9% (active)
CC(C)N1CC(=O)N2CSCC2C1=O (centres undefined)	102%
CC(Cc1ccco1)C(=O)NC(N)=O (centres undefined)	87.5%
CN(c1ncccc1CNc1nc(Nc2ccc3c(c2)CC(=O)N3)ncc1C(F)(F)F)S(C)(=O)=O	-40% (active)
Clc1ccc2c(NCCNc3nc(-c4ccccc4)cc(-c4ccccc4)n3)ccnc2c1	-46.6% (active)
CN1CCN(c2ccc(/C=C/C(=O)c3ccc(O)cc3)cc2)CC1	115%
O=C(Nc1ccc(-n2ccc3c(NC(=O)c4ccccc4)nccc32)cc1)c1cccc(C(F)(F)F)c1	16.8%
Cc1ccc(S(=O)(=O)Nc2ccc(-c3cc(-c4cccc(F)c4)c(C#N)c(=O)[nH]3)cc2)cc1	87%
Cc1ccc(C2CCCCC2)cc1Br	97%
CCOC(=O)c1c(C)nc2c(c1N)C(=O)C(=O)N2Cc1ccc(OC)cc1	46.6%
O=Cc1c[nH]c2ccc(-c3csc4ccccc34)cc12	3.68% (active)
O=C1C(=O)c2ccccc2C(O)=C1CCCc1ccc(Oc2ccccc2)cc1	44.3%
Fc1ccccc1-c1nc(-c2nc3cc(Cl)c(Cl)cc3[nH]2)c2ccccn12	81.6%

Compound	growth
CCc1nc(N)nc(N)c1C#CC(C)c1cc(-c2ccnc(C)c2)c2oc(C)nc2c1 (centres undefined)	-42.4% (active)
CO/C=C/C(=O)c1cc2cnc3c(=N)cc(NC(=O)C(C)C)c([nH]1)c23	-0.789% (active)
O=C1NCC(c2cc3ccccc3[nH]c2=O)Nc2ccccc21 (centres undefined)	95.7%
OCCN1CCN(c2nc(Nc3ccc(-c4nc5ccccc5[nH]4)cc3)c3cn[nH]c3n2)CC1	-65.8% (active)
CC(C)OC(=O)[C@H](C)N[P@@](=O)(OC[C@@]1(C)O[C@@H](n2cc(F)c(N)nc2=O)C[C@@H]1O[P@](=O)(N[C@@H](C)C(=O)OC(C)C)Oc1ccccc1)Oc1ccccc1	95.5%
O=c1[nH]cnc2c1ccn2C1OC(CO)C(O)C1O (centres undefined)	34%
Cc1nn2c(-c3nc4cc(Cl)c(Cl)cc4[nH]3)c(-c3ccc(F)cc3)nc2s1	106%
N=C(N)Sc1cccc[n+]1[O-]	27.8%
Cc1c(-c2cnc3ccc(Cl)cc3c2C(=O)O)nnn1-c1ccc(Cl)cc1	96.2%
O=[N+]([O-])c1ccc(-n2[nH]nnc2=S)cc1	105%
COc1ccc(Nc2ncccc2/C=C/C(=O)c2cc(OC)c(OC)c(OC)c2)cc1	-42.4% (active)
O=C(O)c1cccc2c1C(=O)N(c1ccc3c(c1)Cc1ccccc1-3)C2=O	112%
CC(=O)ON1CCCC(P(=O)(OCCSC(=O)C(C)(C)C)OCCSC(=O)C(C)(C)C)C1=O (centres undefined)	14%
COC(=O)CCc1cc(O)c2c(c1)[C@@H](C(=O)OC)[C@H](c1ccc(O)c(O)c1)O2	9.9% (active)
COc1ccc(/C=C\c2cc(OC)c(OC)c(OC)c2)cc1OCC(=O)Nc1nc2ccccc2s1	18.7%
O=C(OC[C@@H]1CO1)c1cccc2c(=O)c3ccccc3[nH]c12	-51.4% (active)
O=C1NN(c2ccccc2)C(c2cccnc2)=N/C1=C\c1cccnc1	104%
CCN(CC)CC(O)CNc1ccnc2cc(Cl)c(Cl)cc12 (centres undefined)	92.2%
COc1cccc(-c2[nH]c(=S)ncc2C(=O)c2ccccc2)c1	78.2%
C=C(C)[C@@H]1CC[C@]2(C(=O)N3CCNCC3)CC[C@]3(C)[C@H](CC[C@@H]4[C@@](C)(CCC(=O)N5CCNCC5)[C@H](C(=C)C)CC[C@]43C)[C@@H]12	61%
CC(=O)OC[C@]12CCC(C)(C)C=C1[C@H]1CC[C@@H]3[C@@]4(C)CCCNC(C)(C)[C@@H]4CC[C@@]3(C)[C@]1(C)CC2	0.652% (active)

Compound	growth
O=C(CSCC(=O)N/N=C/c1ccccc1O)N/N=C\c1ccccc1O	-32.8% (active)
Cc1ccc2oc(=O)cc(-c3cc(-c4cc5ccccc5oc4=O)nc(N)c3C#N)c2c1	93.5%
CCCCCC(C)(CC(=O)O)CC(=O)O	90.5%
Cc1ccc(NC(=O)Cc2ccc(/C=C/C(=O)c3ncc[nH]3)cc2)cc1	27.5%
CCN(CC)c1ccc2nc3c4ccccc4c(=NC(=O)c4ccccc4-c4c5ccc(N(CC)CC)cc5[o+]c5cc(N(CC)CC)ccc45)cc-3oc2c1	-69.7% (active)
Cc1ccc2c(n1)C(=O)c1[nH]c3ccccc3c1C2=O	67.8%
N#Cc1c(-c2ccc(Cl)cc2)csc1NC(=O)Nc1ccc(Cl)c(C(F)(F)F)c1	-34.2% (active)
O=C(Nc1nc(-c2ccccc2)cc(-c2ccc(Cl)cc2)n1)c1ccncc1	110%
OC(c1ccccc1)c1nnc(SCc2ccccc2)n1Cc1ccccc1 (centres undefined)	112%
CCN1CCN(Cc2ccc(NC(=O)c3nc4ccc5[nH]ncc5c4c4c3CCCC4)cc2C(F)(F)F)CC1	-59% (active)
O=[N+]([O-])c1c(O)c(CNCCCO)cc(CNCCCO)c1O	75.8%
CCN(C)c1ccccc1	100%
COc1cc(-c2cnc3nonc3n2)c(OC)c2c1OCO2	88.8%
Clc1ccc(N2CCN(CCCN3CCN(c4cccc(Cl)c4)CC3)CC2)cc1	17%
CNC(=O)c1cc(Oc2ccc3nc(Nc4cc(Cl)cc(Cl)c4)ccc3c2)ccn1	47.6%
O=C(Nc1cccc(Br)c1)Oc1cccc2cccnc12	4% [100 µM] (active)
CC(=O)c1cc(O)ccc1O	62.1%
CCOc1ccc2c(c1)CC[C@@H]1[C@@H]2CC[C@]2(C)[C@@H](O)[C@@H](O)C[C@@H]12	97%
COc1ccccc1/C=C/C(=O)Nc1ccc(F)cc1	86.3%
O=C(Oc1c(Cl)c(Cl)c(Cl)c(Cl)c1Cl)C1CCCN1C(=O)OCc1ccccc1 (centres undefined)	-12.5% (active)
Cc1c(C(N)=O)sc2ncn(CC(=O)Nc3ccc(Cl)cc3)c(=O)c12	110%
